MITF TRPM1 HTS: activators of MITF-driven TRPM1 promoter activity in SK-MEL-5 cells; SK-MEL-5 TRPM1-promoter luciferase, 24 h; % of positive control, neutral wells = 0; activation, % at 12.5 µM; actives 0.75% (n = 300,000); AID 588334;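 active means mean activation of at least 80% with every replicate also reaching 80%; inconclusive means mean reaches 80% but some replicate falls short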
HSF1 inhib: HSF1 inhibition. AID 2098. actives 0.77% (n = 300,000). NIH3T3-HGL HSE-luciferase, MG132-induced, luminescence 8 h; active compounds read low. activity change, negative = inhibition, % at 7.5 µM (by protocol);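 active means more than half of replicate wells show activity change below -50%, luminescence cut by over half; inconclusive means some wells, but at most half, below -50%; inactive means no replicate well below -50%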;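 further: luciferase reports HSF-1 transcriptional activity via heat shock element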
HSF-1 act: increases HSF-1 driven luciferase reporter signal | NIH3T3-HGL HSF-1 luciferase reporter, MG132, 8 h; 100% = twice DMSO control signal | actives 1.7% (n = 300,000) | activation, % at 9 µM;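 active means mean replicate activation of at least 50% with a set share of replicates each reaching 50%; inconclusive means only one of those two conditions met; inactive means mean below 50% and too few replicates reaching it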
esBAF inh: inhibitors of esBAF chromatin remodeling in mouse ES cells; Bmi1-luciferase knock-in reporter, 24 h; 100% = twice the neutral-well signal; actives 2% (n = 350,000); reporter increase, % at 12.5 µM; AID 602393; in the data active means activation above about 40%; inconclusive means no clear call, values can overlap the other calls;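 further: a rise in the Bmi1 reporter signal indicates esBAF inhibition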
Wnt bcat act: Wnt/beta-catenin pathway activation. Wnt/beta-catenin reporter cell assay, activator, plate reader. activation, % at 9.35 µM. actives 1.2% (n = 300,000). AID 743398; in the data active means activation above about 30%, passing the limit was not always enough; inconclusive means no clear call, values can overlap the other calls
A number is an active result; i = inactive; ? = inconclusive; nt = not tested or not shown. An excerpt weighted towards active compounds, which were near 3.9% of everything screened.

SMILES | MITF TRPM1 HTS | HSF1 inhib | HSF-1 act | esBAF inh | Wnt bcat act
CCc1nc(Nc2cccc(OC)c2)c2oc3ccccc3c2n1 | i | i | i | i | i
O=C(Nc1ccc(Cl)cc1Cl)C1=Cc2ccccc2OC1 | i | i | 52.6 | i | nt
C[C@@H]1CCCCO[C@@H](CN(C)C(=O)Cc2ccccc2)[C@@H](C)CN([C@@H](C)CO)C(=O)c2cc(NS(=O)(=O)c3ccccc3)ccc2O1 | nt | nt | nt | i | nt
CC(C)C#Cc1cnc2c(c1)C(=O)N([C@H](C)CO)C[C@H](C)[C@H](CN(C)C(=O)c1cccc(F)c1)O2 | nt | nt | nt | i | nt
Cc1ccc(OC(=O)c2cccc([N+](=O)[O-])c2)c(-n2nc3ccccc3n2)c1 | i | i | i | 84 | 43
COc1ccc(C(=O)c2c3ccccc3[n+]([O-])n2Cc2ccc(C(N)=O)cc2)cc1 | i | nt | nt | i | i
CN(C)c1nc(NCc2ccccc2)nc(SCC(=O)Nc2ccccc2)n1 | i | i | i | i | i
CCCNC(=O)C[C@H]1CC[C@H]2[C@@H](COC[C@@H](O)CN2CC2CCCCC2)O1 | nt | nt | nt | i | nt
O=C(NC1CCSc2ccccc21)c1ccccc1Cl (stereo unspecified) | i | i | 68.0 | i | i
COc1cc(C(=O)Nc2ccc(NC(=O)c3ccccc3)nc2)cc(OC)c1OC | i | i | i | i | i
Cc1ccc(-n2c(C)cc(/C=C3\SC(=O)NC3=O)c2C)cc1 | i | i | 61 | ? | i
O=C(Nc1ccc(F)cc1F)c1csc(-c2cccs2)n1 | i | i | i | nt | 35
Cc1ccc(NC(=O)C2COc3ccccc3O2)c(C)c1 (stereo unspecified) | i | i | i | 45.0 | i
C[C@@H]1CCCCO[C@@H](CN(C)C(=O)Nc2ccc(F)cc2)[C@@H](C)CN([C@H](C)CO)C(=O)c2cc(NC(=O)CCCCCC(=O)Nc3ccccc3N)ccc2O1 | nt | nt | nt | i | nt
O=C(Cc1c[nH]c2ccccc12)Nc1nccs1 | i | i | i | i | i
CCN(CC)c1ccc(/C=C/c2nc3ccccc3s2)cc1 | nt | -82 | i | nt | nt
CC1CN(C(=O)c2ccc(COc3ccc4ccccc4c3)o2)CC(C)O1 (stereo unspecified) | nt | i | i | nt | i
Cc1ccc(N=C2NC(=O)/C(=C/c3cccn3C)S2)cc1C | nt | i | 54 | nt | i
CCOC(=O)c1ccccc1NC1c2ccccc2C(=O)N1c1cc(C)ccn1 (stereo unspecified) | nt | i | i | i | i
CC(C)(C)C(=O)OCc1nc(-c2ccc(Cl)cc2)cs1 | i | i | i | 65 | i
O=C(Nc1ccc(F)cc1)N1CCN(c2ccc3nnc(-c4ccc(F)cc4)n3n2)CC1 | i | i | i | i | i
CC(C)Cn1cnc2c(SCc3ccccn3)nc(N)nc21 | i | nt | nt | i | i
Cc1cc(N2CCCC2)ccc1/C=C1\NC(=S)N(C)C1=O | i | i | i | 85 | 54
O=C(Nc1ccc(C(F)(F)F)cc1)N[C@H]1CC[C@H](CC(=O)N2CCCCC2)O[C@@H]1CO | nt | nt | nt | i | nt
O=[N+]([O-])c1cc(/C=N/NC(=S)Nc2ccccc2Cl)ccc1Cl | i | nt | nt | 46 | i
SMILES | MITF TRPM1 HTS | HSF1 inhib | HSF-1 act | esBAF inh | Wnt bcat act
O=C(C[C@H]1CC[C@@H](NC(=O)CN2CCOCC2)[C@@H](CO)O1)NCCc1ccncc1 | nt | nt | nt | i | nt
C=CCNC(=O)c1ccc(-c2ccc([N+](=O)[O-])cc2)o1 | i | i | i | i | i
C(=C\c1nc(-c2cccnc2)no1)/c1ccccc1 | i | i | ? | i | 48
COc1ccc(CN(C)CCc2ccccn2)cc1OC | i | i | i | i | i
Cc1ccc(S(=O)(=O)Nc2ccc3c(c2)CC(=O)N([C@@H](C)CO)C[C@H](C)[C@H](CN(C)C(=O)Nc2ccccc2)O3)cc1 | nt | nt | nt | i | nt
CN(C(=O)C=Cc1ccccc1)c1ccccc1 | i | nt | nt | i | i
Cc1[nH]nc(-c2ccc(O)c(C)c2O)c1-c1cnn(-c2ccccc2)c1 | i | i | 67 | i | i
N/C(=N\C(=S)Nc1ccc2c(c1)OCO2)c1ccccc1 | nt | nt | nt | 64 | i
CCn1c(-c2ccccc2)c(C(=O)CCl)c2ccccc21 | i | i | 98 | nt | i
Cn1c(/C=C/c2ccccc2)nc2ccccc2c1=O | i | -80 | i | i | i
CCCn1cnc2c(SCc3ccccn3)nc(N)nc21 | i | nt | nt | i | i
COc1cc(CN(C(=O)c2cc3ccccc3oc2=O)C2CCS(=O)(=O)C2)cc(OC)c1OC (stereo unspecified) | i | i | i | i | i
CCOc1ccc(NC(=O)CCc2c(C)nn(-c3ccc(N4CCCCC4)nn3)c2C)cc1 | i | i | ? | 52 | i
COc1ccc(Cc2nc3ccc(C(=O)N4C[C@@H](C)O[C@@H](C)C4)cc3o2)cc1OC | i | i | i | 69 | i
CC(=O)N1[C@@H]2c3cccc(=O)n3C[C@H]1[C@H](CO)[C@H]2C(=O)NCC1CCCCC1 | nt | nt | nt | i | nt
COCC(=O)Nc1ccc2c(c1)OC[C@H](C)N(Cc1cncnc1)C[C@H](C)[C@H](OC)CN(C)C2=O | nt | nt | nt | i | nt
O=C(C[C@H]1CC[C@H](NC(=O)Nc2ccc3c(c2)OCO3)[C@@H](CO)O1)NCc1ccc(Cl)cc1 | nt | nt | nt | i | nt
CCc1nc2ccc(C(=O)NCCc3ccco3)cc2nc1CC | 87 | i | i | 53 | nt
O=C(N/N=C/c1cc([N+](=O)[O-])ccc1Cl)c1cc(-c2ccccc2)nc2ccccc12 | i | i | i | nt | i
Cc1ccc2[nH]cc(CCNC(=O)c3ccco3)c2c1 | i | -68 | i | i | i
C[C@@H]1CCCCO[C@@H](CN(C)Cc2ccccc2)[C@H](C)CN([C@@H](C)CO)C(=O)c2cc(NS(=O)(=O)c3cn(C)cn3)ccc2O1 | nt | nt | nt | i | nt
C[C@H](CO)N1C[C@H](C)[C@H](CN(C)C(=O)Cc2cccnc2)Oc2ncc(-c3ccncc3)cc2C1=O | nt | nt | nt | i | nt
CC(=O)NC(=S)Nc1ccc(NC(=O)COc2ccc(Cl)cc2)cc1 | nt | i | 64.4 | i | nt
CCC(=O)Nc1ccc2c(c1)C(=O)N(C)C[C@@H](OC)[C@H](C)CN(Cc1cccc(F)c1)[C@H](C)CO2 | nt | nt | nt | i | nt
Cc1noc(C)c1NC(=O)Nc1ccc2c(c1)C(=O)N([C@@H](C)CO)C[C@@H](C)[C@@H](CN(C)S(=O)(=O)c1c(C)noc1C)OCCCC[C@@H](C)O2 | nt | nt | nt | i | nt
SMILES | MITF TRPM1 HTS | HSF1 inhib | HSF-1 act | esBAF inh | Wnt bcat act
Cc1ccc(S(=O)(=O)N[C@@H]2CC[C@@H](CCn3cc(C4(O)CCCC4)nn3)O[C@@H]2CO)cc1 | nt | nt | nt | i | nt
CO[C@@H]1CN(C)C(=O)c2cc(NC(=O)C3CC3)ccc2OC[C@@H](C)NC[C@H]1C | nt | nt | nt | i | nt
COc1ccc(NC(=S)N/N=C/c2ccc(F)cc2)cc1OC | i | i | 55 | nt | i
Cc1ccnc(NC(=O)c2ccc(Br)s2)c1 | i | i | i | i | 35
O=C(c1ccc(F)cc1)c1ccc(N2CCCC2)cc1 | i | i | i | 65.3 | i
CCC1CCCCN1C(=O)CSc1nnc(-c2cccc(Cl)c2)o1 (stereo unspecified) | nt | i | i | 50.4 | i
CC1(C)NC(=O)N(CCOCCSc2ccccc2)C1=O | i | i | i | 61 | i
CCOC(=O)Cn1cnc2c(sc3nc(C)cc(C)c32)c1=O | nt | i | i | i | 38
COc1ccc(C(=O)/C=C/c2ccc(OC)c(Cn3nnc4ccccc43)c2)cc1 | i | i | 79.8 | nt | i

High-throughput results deposited in PubChem BioAssay by Broad Institute.
